A selection: hits, their analogues and other compounds. The true share with any hit is near 6.3%.
DPM-DC inhibit: blocks S. pneumoniae diphosphomevalonate decarboxylase; purified DPM-DC, PK/LDH coupled NADH fluorescence; calls only at 10 µM; 65,000 compounds, 0.49% hits;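 active = the 320 compounds with the highest percent inhibition in the single-dose primary screen, excluding strongly autofluorescent ones, cut at about 32% in these data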;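 also: kinetic rate of NADH fluorescence loss reporting ADP formed by the decarboxylase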
Autofluor 339: intrinsic fluorescence of library compounds, ex339/em460 – biochemical, MLSMR library, data from DPM-DC assay, artefact control, profiling panel; compound autofluorescence, ex339/em460 nm, NADH buffer; hits give high values; 1 = no-compound wells, NADH background; fluorescence fold increase at 10 µM; 65,000 compounds, 5.5% hits; AID 709;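 active = at 10 µM, mean starting fluorescence two-fold or more over control wells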;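 also: signal is the first read of a kinetic run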
Abs 340nm: compound absorbs light at 340 nm. compound absorbance at 340 nm, fold over control. fold change at 10 µM. 65,000 tested, under 10 active. AID 708;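 active = at 10 µM dose, initial 340 nm absorbance at least 2 fold that of control wells; inactive = change under 2 fold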;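 also: initial absorbance extrapolated from kinetic A340 decline of NADH oxidation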
NADH coupling: inhibitors of enzymes used to reach an NAD/NADH endpoint. coupled PK/LDH NADH assays, four targets. 65,000 compounds, 0.02% hits. IC50, µM (highest dose often 10 µM), without a hit: top-dose inhibition. AID 774;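 active = single-dose screening hits from any of four coupled enzyme assays that gave an IC50 when retested across doses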;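 also: the DPM-DC format reads NADH fluorescence rather than 340 nm absorbance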
Spn PMK inh: blocks S. pneumoniae phosphomevalonate kinase. 65,000 compounds, 0.49% hits. inhibition, % at 10 µM. purified PMK, PK/LDH-coupled NADH absorbance 340 nm. AID 539;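 active = top-ranked compounds by inhibition in the single 10 µM screen, taking a fixed number of the strongest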;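 also: 0% = full reaction with DMSO carrier and 100% = background rate without enzyme reaction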
MK inhibit: blocks S. pneumoniae mevalonate kinase; purified MK, PK/LDH-coupled NADH absorbance 340 nm; 65,000 compounds, 0.48% hits; inhibition, % at 10 µM;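 active = ranked among the strongest by inhibition in the single 10 µM screen, a fixed top-ranked set picked for dose follow-up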
* hit, by the source's call.

How did Clc1c(-c2nnc3n2CCC3)sc2ccccc12 do in these assays?
DPM-DC inhibit: active; Autofluor 339: 1.26; Abs 340nm: 1.29; NADH coupling: 36.0%; Spn PMK inh: 3.0; MK inhibit: 8.0

What do the screens show for `CCCOc1ccc2c3c(c(=O)oc2c1)CCCC3`?
Autofluor 339: 3.75*; Abs 340nm: 1.1; NADH coupling: 6.0%; Spn PMK inh: 1.0; MK inhibit: 11.0

What do the screens show for `CC(C)Cc1nc(C(N)=O)c2[nH]c(=O)n(-c3ccc(F)cc3)c2n1`?
Autofluor 339: 2.16*; Abs 340nm: 1.05; NADH coupling: 4.0%; Spn PMK inh: 8.0; MK inhibit: 0.0

Results for CCc1nnc(NC(=O)CSc2nnc(-c3ccc(O)cc3)n2-c2ccccc2)s1 ?
DPM-DC inhibit: inactive; Autofluor 339: 1.14; Abs 340nm: 0.98; NADH coupling: 5.0%; Spn PMK inh: 7.0; MK inhibit: 9.0

How did COc1cc(CNCc2ccc(OC)c(OC)c2OC)cc(OC)c1 do in these assays?
DPM-DC inhibit: inactive; Autofluor 339: 1.11; Abs 340nm: 1.07; NADH coupling: 17.0%; Spn PMK inh: 0.0; MK inhibit: 51.0*

Results for O=S(=O)(CCc1ccccc1)N1CCOCC1 ?
DPM-DC inhibit: inactive; Autofluor 339: 1.04; Abs 340nm: 1.01; NADH coupling: 7.0%; Spn PMK inh: 14.0; MK inhibit: 4.0

How did CCCCCCNC(=O)c1c(N)n(/N=C/c2ccco2)c2nc3ccccc3nc12 do in these assays?
Autofluor 339: 2.97*; Abs 340nm: 1.12; NADH coupling: 5.0%; Spn PMK inh: 10.0; MK inhibit: 11.0

How did CCOc1cc(S(=O)(=O)N2CCC(Cc3ccccc3)CC2)c(OCC)cc1-n1cnnn1 do in these assays?
DPM-DC inhibit: inactive; Autofluor 339: 1.44; Abs 340nm: 1.01; NADH coupling: 2.0%; Spn PMK inh: 2.0; MK inhibit: 0.0

What do the screens show for `CCCc1cc(NCCN2CCOCC2)n2c(nc3ccccc32)c1C#N`?
Autofluor 339: 2.34*; Abs 340nm: 1.02; NADH coupling: 11.0%; Spn PMK inh: 9.0; MK inhibit: 12.0

What do the screens show for `CCC(c1nnnn1C(C)(C)C)N1CCN(c2cc(Cl)ccc2C)CC1` (stereo not given)?
DPM-DC inhibit: inactive; Autofluor 339: 1.03; Abs 340nm: 0.99; NADH coupling: 7.0%; Spn PMK inh: 14.0; MK inhibit: 7.0

Results for CCOC(=O)c1cc2c(=O)n3ccccc3nc2n(CCCOC)c1=NC(=O)c1cccnc1 ?
DPM-DC inhibit: inactive; Autofluor 339: 1.72; Abs 340nm: 1.09; NADH coupling: 5.0%; Spn PMK inh: 0.0; MK inhibit: 8.0

What do the screens show for `O=C(O)CCCC(=O)N1CCN(c2nc(-c3ccccc3)c3ccccc3n2)CC1`?
Autofluor 339: 2.08*; Abs 340nm: 1.04; NADH coupling: 1.0%; Spn PMK inh: 0.0; MK inhibit: 2.0

What do the screens show for `Cc1ccc(CNc2oc(-c3cccs3)nc2C#N)cc1`?
Autofluor 339: 3.65*; Abs 340nm: 1.05; NADH coupling: 5.0%; Spn PMK inh: 5.0; MK inhibit: 5.0

Results for CCS(=O)(=O)NCC(c1cccnc1)N1CCN(c2ccccc2F)CC1 (stereo not given) ?
DPM-DC inhibit: inactive; Autofluor 339: 1.1; Abs 340nm: 1.01; NADH coupling: 6.0%; Spn PMK inh: 16.0; MK inhibit: 1.0

Results for N#Cc1nc(COc2ccccc2F)oc1NCCCn1ccnc1 ?
DPM-DC inhibit: inactive; Autofluor 339: 1.09; Abs 340nm: 1.02; NADH coupling: 2.0%; Spn PMK inh: 5.0; MK inhibit: 0.0

Results for Cn1c(-c2ccc(CN3CCCCC3)o2)nc2ccccc21 ?
DPM-DC inhibit: inactive; Autofluor 339: 2.15*; Abs 340nm: 1.1; NADH coupling: 3.0%; Spn PMK inh: 2.0; MK inhibit: 0.0

Results for CC(C)Sc1nc(-c2cccs2)nc2c1c(=O)n(C)c(=O)n2C ?
DPM-DC inhibit: inactive; Autofluor 339: 1.4; Abs 340nm: 1.1; NADH coupling: 9.0%; Spn PMK inh: 14.0; MK inhibit: 8.0

Results for COC(=O)Cn1c(CCC(=O)O)ccc1-c1ccccc1 ?
Autofluor 339: 2.2*; Abs 340nm: 1.04; NADH coupling: 0.0%; Spn PMK inh: 0.0; MK inhibit: 0.0

What do the screens show for `CCCc1cc(-c2[nH]ncc2-c2ccc3c(c2)OCCCO3)c(O)cc1O`?
DPM-DC inhibit: inactive; Autofluor 339: 1.14; Abs 340nm: 1.03; NADH coupling: 4.0%; Spn PMK inh: 7.0; MK inhibit: 5.0

Screens deposited in PubChem by SRMLSC.
